molecular target: Glucose transporter (Leishmania mexicana) (UniProt O61059); test: ST_JUDE_LEISH: Cytotoxicity at 2uM final concentration against transgenic Leishmania Mexicana promastigotes LmGT2 that are glucose transport deficient and complemented with the L. Mexicana glucose transporter 2. Activity is measured by DNA content using SYBR green in vitro; assay type: functional

Going from `CC(=O)Nc1cccc(-c2cn(-c3ccc(OCc4cccc(F)c4)c(Cl)c3)c3ncncc23)c1` to `O=C(Nc1cccc(-c2cccc(-c3nc4ccccc4[nH]3)c2)c1)c1csnn1`, the inhibition rises from -0.28% to 1.92%.

First: O=C(NC1CCN(Cc2ccccc2O)C1)c1ccc(Cl)c(Cl)c1 (stereo not given)
Second: O=C(/C=C/c1ccc(Cl)c(Cl)c1)NCCCCCN1CCC(c2cn[nH]c2-c2ccccc2)CC1
The inhibition of the first is lower: -5.99% for the first, 1.87% for the second.

First: CCN(CC)CC(O)CNc1c2ccc([N+](=O)[O-])cc2nc2cc(OC)c(OC)cc12 (stereo not given)
Second: CCOc1cc(Br)c(C(C)NC(=O)c2cccc(OC)c2)cc1OCC (stereo not given)
The inhibition of the first is higher: 42% for the first, -0.19% for the second.

Compared with `CCN(CC)CCN(CCCc1ccc(-c2ccc(C(F)(F)F)cc2)cc1)C(=O)Cn1c(CCc2cccc(F)c2F)nc(=O)c2ccccc21`, `CN1CCN(CCCN(Cc2csc(-c3ccc(CNCc4ccccc4)cc3)n2)S(=O)(=O)c2ccccc2Cl)CC1` is higher in inhibition: 2.33% for the first, 2.9% for the second.

Compared with `CN1CCCN(c2ccnc3cc4c(cc23)N(C(=O)c2ccccc2Cl)CC4)CC1`, `CN1CCN(c2cc3c(cc2Cl)CCN3C(=O)Nc2ccc(NC(=O)c3ccc(C(F)(F)F)cc3)cc2)CC1` is higher in inhibition: -0.18% for the first, 1.98% for the second.

Compared with `CC(C)(C)NC(=O)c1ccc(Oc2ccc(OC(F)(F)F)cc2)c(NC(=O)C(C)(C)C)c1`, `Cc1[nH]c(C)c(-c2ccc(Oc3ccc(F)cc3)cc2)c(=O)c1Br` is higher in inhibition: -2.26% for the first, 2.46% for the second.

Compared with `N#Cc1cccc(C(=O)Nc2cccc(-c3ccc(CN4CCC(O)CC4)cc3)c2)c1`, `C=Cc1c(C2CCN(CCCCNC(=O)c3ccc(-c4ccc(C#N)cc4)cc3)CC2)ccc2c1CCCC2` is higher in inhibition: 0.83% for the first, 1.54% for the second.

Compared with `C=CCn1c(SCC(=O)Nc2cc(C)ccc2OC)nc2sc(C)cc2c1=O`, `COc1ccc(NC(=O)/C=C/c2ccccc2Cl)cc1OCCN1CCC(NCc2ccccc2)CC1` is lower in inhibition: 2.13% for the first, 0.75% for the second.

Going from `CS(=O)(=O)CCNCc1cccc(-c2ccc3c(Nc4cc(O)c(Cl)cc4F)ccnc3c2)c1` to `O=S(=O)(Nc1cc2c(cc1O)CCNCC2)c1ccc(-c2ccc(Cl)cc2)cc1`, the inhibition falls from 2.65% to 2.34%.

Compared with `COCc1ccc(CN2CCC(C(=O)Nc3ccc(-c4nc5ccccc5[nH]4)cc3)CC2)o1`, `Fc1ccc2[nH]c(-c3ccc(-c4cccc(CN5CCCCC5)c4)cc3)nc2c1` is lower in inhibition: 5.81% for the first, 1.72% for the second.

Compared with `FC(F)(F)c1cnc(Sc2nnc(-c3ccncc3)o2)c(Cl)c1`, `CC(C)(C)c1nn(-c2ccc(Cl)cc2)c2[nH]c(=O)c(CNC3CCCC3)cc12` is lower in inhibition: 9.49% for the first, 8.31% for the second.

Going from `CCCCCCN1CCC(NCc2ccc(OCCN3CCCC3)cc2)CC1` to `CCC(C)NC(=O)CN1CN(c2ccccc2)C2(CCN(C(=O)c3ccc(-c4ccccc4)cc3)CC2)C1=O` (stereo not given), the inhibition rises from -0.15% to 7.73%.

With `NC(=O)c1ccsc1NC(=O)CNC(c1ccccc1)c1ccc(Cl)cc1` (stereo not given) the inhibition was 1.74%.

— ChEMBL document CHEMBL3433997, “St. Jude Leishmania screening dataset” (2016)
